Screen size: about 5,500 compounds; about 2,000 (36%) were called active. Not shown: some 18% with an inconclusive outcome. No stated cut-off is given here; in the data, active means normalized growth mostly below about 0.91 (no sharp cut-off); inconclusive means no clear call, values can overlap the other calls; inactive means mostly above about 0.92. The list shows a part of the results.
Assay: chemical genetic growth profiling, strain panel (AID 1159580);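 further: tested at 20 µM; growth read once vehicle control cultures reached saturation at 30 °C; 1 = growth at the plate median or of vehicle wells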
Conditions: S. cerevisiae deletion strains, growth OD

Measured: normalized growth

COc1c(-c2coc3cc4c(cc3c2=O)CC(O)C(C)(C)O4)ccc2c1C=CC(C)(C)O2 (centres undefined)
active: locus YOR270C, strain vph1, stronger effect = lower value 0.608
inactive: locus YAL021C, strain ccr4, stronger effect = lower value 0.992 | locus YAL026C, strain drs2, stronger effect = lower value 0.978 | locus YAL030W, strain snc1, stronger effect = lower value 0.996 | locus YBL061C, strain skt5, stronger effect = lower value 0.983 | locus YBR009C, strain hhf1, stronger effect = lower value 0.97 | locus YBR023C, strain chs3, stronger effect = lower value 0.983 | locus YBR171W, strain sec66, stronger effect = lower value 0.973 | locus YBR231C, strain swc5, stronger effect = lower value 0.989 | locus YBR279W, strain paf1, stronger effect = lower value 0.989 | locus YCL011C, strain gbp2, stronger effect = lower value 0.992 | locus YCL016C, strain dcc1, stronger effect = lower value 0.986 | locus YCL069W, strain vba3, stronger effect = lower value 0.97 | locus YCR088W, strain abp1, stronger effect = lower value 0.979 | locus YDL005C, strain med2, stronger effect = lower value 0.972 | locus YDL040C, strain nat1, stronger effect = lower value 0.987 | locus YDR001C, strain nth1, stronger effect = lower value 0.979 | locus YDR069C, strain doa4, stronger effect = lower value 1 | locus YDR137W, strain rgp1, stronger effect = lower value 0.902 | locus YDR159W, strain sac3, stronger effect = lower value 0.973 | locus YDR195W, strain ref2 1.05 | locus YDR297W, strain sur2, stronger effect = lower value 0.978 | locus YDR334W, strain swr1, stronger effect = lower value 0.958 | locus YDR335W, strain msn5, stronger effect = lower value 0.974 | locus YDR392W, strain spt3, stronger effect = lower value 0.829 | locus YEL003W, strain gim4, stronger effect = lower value 0.99 | locus YEL037C, strain rad23, stronger effect = lower value 0.973 | locus YEL061C, strain CIN8 (second series), stronger effect = lower value 0.98 | locus YER015W, strain faa2, stronger effect = lower value 0.991 | locus YER016W, strain bim1, stronger effect = lower value 0.992 | locus YER111C, strain swi4, stronger effect = lower value 0.973 | locus YER155C, strain BEM2 (second series), stronger effect = lower value 0.967 | locus YFR010W, strain ubp6, stronger effect = lower value 0.989 | locus YGL167C, strain pmr1, stronger effect = lower value 0.969 | locus YGL173C, strain kem1, stronger effect = lower value 0.989 | locus YGL227W, strain vid30, stronger effect = lower value 0.992 | locus YGL240W, strain doc1, stronger effect = lower value 0.979 | locus YGL253W, strain hxk2, stronger effect = lower value 0.983 | locus YHR013C, strain ard1, stronger effect = lower value 0.954 | locus YHR027C, strain rpn1, stronger effect = lower value 1 | locus YHR030C, strain SLT2, stronger effect = lower value 0.932 | locus YHR079C, strain IRE1, stronger effect = lower value 0.929 | locus YHR142W, strain chs7, stronger effect = lower value 0.942 | locus YJL092W, strain hpr5, stronger effect = lower value 0.99 | locus YJL095W, strain BCK1 (second series), stronger effect = lower value 0.983 | locus YJL095W, strain BCK1, stronger effect = lower value 0.94 | locus YJL115W, strain asf1, stronger effect = lower value 0.971 | locus YJL129C, strain trk1, stronger effect = lower value 0.887 | locus YJL154C, strain vps35, stronger effect = lower value 0.97 | locus YJL164C, strain tpk1, stronger effect = lower value 0.974 | locus YJL166W, strain qcr8, stronger effect = lower value 0.979 | locus YJL187C, strain SWE1, stronger effect = lower value 0.991 | locus YJR066W, strain TOR1, stronger effect = lower value 0.865 | locus YKL160W, strain elf1, stronger effect = lower value 0.992 | locus YKR026C, strain gcn3, stronger effect = lower value 0.957 | locus YKR091W, strain srl3, stronger effect = lower value 0.992 | locus YLL001W, strain dnm1, stronger effect = lower value 0.991 | locus YLL026W, stronger effect = lower value 0.989 | locus YLL041C, strain sdh2, stronger effect = lower value 1.01 | locus YLR027C, strain aat2, stronger effect = lower value 0.996 | locus YLR113W, strain HOG1, stronger effect = lower value 0.996 | locus YLR221C, strain rsa3, stronger effect = lower value 0.991 | locus YLR258W, strain gsy2, stronger effect = lower value 0.965 | locus YLR262C, strain YPT6 (second series), stronger effect = lower value 0.877 | locus YLR320W, strain mms22, stronger effect = lower value 0.962 | locus YLR342W, strain FKS1, stronger effect = lower value 0.98 | locus YLR357W, strain rsc2, stronger effect = lower value 0.967 | locus YLR370C, strain arc18, stronger effect = lower value 0.995 | locus YLR384C, strain iki3, stronger effect = lower value 0.976 | locus YML120C, strain ndi1, stronger effect = lower value 1.01 | locus YMR058W, strain fet3, stronger effect = lower value 0.993 | locus YMR125W, strain sto1, stronger effect = lower value 0.988 | locus YMR129W, stronger effect = lower value 0.982 | locus YMR205C, strain PFK2, stronger effect = lower value 0.961 | locus YMR231W, strain pep5, stronger effect = lower value 0.963 | locus YNL071W, strain lat1, stronger effect = lower value 0.975 | locus YNL183C, strain NPR1, stronger effect = lower value 0.922 | locus YNL209W, strain ssb2, stronger effect = lower value 1 | locus YNL248C, strain rpa49, stronger effect = lower value 0.971 | locus YNL322C, strain KRE1 (second series), stronger effect = lower value 1.02 | locus YNR049C, strain mso1, stronger effect = lower value 0.99 | locus YOR001W, strain rrp6, stronger effect = lower value 0.973 | locus YOR070C, strain gyp1, stronger effect = lower value 0.992 | locus YOR080W, strain dia2, stronger effect = lower value 0.994 | locus YOR083W, strain WHI5, stronger effect = lower value 0.978 | locus YOR106W, strain vam3, stronger effect = lower value 0.962 | locus YOR231W, strain MKK1, stronger effect = lower value 0.94 | locus YOR265W, strain rbl2, stronger effect = lower value 0.98 | locus YOR290C, strain snf2, stronger effect = lower value 0.955 | locus YPL051W, strain arl3, stronger effect = lower value 0.972 | locus YPL078C, strain atp4, stronger effect = lower value 0.972 | locus YPL106C, strain sse1, stronger effect = lower value 1.01 | locus YPL240C, strain hsp82, stronger effect = lower value 0.982 | locus YPL256C, strain CLN2, stronger effect = lower value 0.922
